Results from PubChem BioAssay (NCATS).
Results filed as inconclusive are left out. Where a call stands in place of a potency, no number is given. Unmarked numbers belong to inactive results. The source made the active and inactive calls. Calls follow the shape of the dose curve; as a rule, active = well fitted curve in the direction sought with a large enough effect; inconclusive = small, poorly fitted or top-dose-only effect, or another doubt; inactive = no such curve, though single readings can be large; an effect the other way counts as inactive or inconclusive.
Potency is read from the fitted curve at half-maximal effect.

Assay: P-glycoprotein substrates identified in KB-3-1 adenocarcinoma cell line, qHTS therapeutic library screen (AID 1346986); also: nearly all actives have a fitted effect of over 60% in size;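 also: potency is for cytotoxicity meaning loss of cell viability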
Details: KB-3-1 parental cells viability, CellTiter-Glo, 72 h; series mostly up to 44.5 µM
Method in brief: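 KB-3-1 parental and colchicine-selected P-gp-overexpressing KB-8-5-11 cells (colchicine omitted during assay), 500 cells/well, dosed in dose-response for 72 h at 37 °C; CellTiter-Glo luminescence. Cytotoxic: curve class -1.1 to -2.4, max response >50%, AC50 < 10 uM.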
For `CCn1cc(NC(=S)Nc2cc(Cl)ccc2OC)c(C(N)=O)n1`, the Potency was “inactive”. In the case of `CC(C)=CCC(O)/C(C)=C/CO[C@@H]1O[C@H](CO)[C@@H](O)[C@H](O)[C@H]1O` (stereo not given in full), the Potency is reported as “inactive”. For `CC(=O)C1=CCC2C3CCC4CC(O[C@@H]5O[C@H](CO)[C@@H](O[C@@H]6O[C@@H](C)[C@H](O)[C@@H](O)[C@H]6O)[C@H](O)[C@H]5O[C@@H]5O[C@H](CO)[C@@H](O)[C@H](O)[C@H]5O)CCC4(C)C3CCC12C` (stereo not given in full), the Potency was “inactive”. For `COC(=O)C1=CO[C@@H](O[C@@H]2O[C@H](CO)[C@@H](O)[C@H](O)[C@H]2O)[C@@H]2C(COC(C)=O)=C[C@H](O)[C@H]12`, the Potency was “inactive”. With `Nc1ccc(/C=C/C(=O)NCc2cc3cc(-c4ccc(C(=O)N5CCC(F)(F)CC5)cc4)cc(-c4ccc(F)cc4)c3o2)cn1` the Potency was 0.517 µM (active). In the case of `COC1=CC(=O)CC(C)C12Oc1cc(OC)cc(O)c1C2=O` (stereo not given), the Potency is reported as “inactive”. In the case of `COc1cc2ncnc(Nc3cccc(O)c3)c2cc1OC`, the Potency is reported as “inactive”. With `CCC(O)(C(=O)OCc1ccccc1NC(=O)CCC(=O)O)C(C)O` (stereo not given) the Potency was “inactive”. With `C=C(C)C(=O)O[C@H]1C[C@@](C)(O)C(=O)CC(O)/C(C)=C\[C@H]2OC(=O)C(=C)[C@H]12` (stereo not given in full) the Potency was “inactive”. With `CC(O)CO[C@@H]1O[C@H](CO)[C@@H](O)[C@H](O)[C@H]1O` (stereo not given in full) the Potency was “inactive”. In the case of `CC(=O)C12OC(C)(C)OC1CC1C3CCC4=CC(=O)C=CC4(C)C3(F)C(O)CC12C` (stereo not given), the Potency is reported as “inactive”. For `CC(=O)O[C@H]1[C@H](O[C@H]2[C@@H]3C=CO[C@@H](O[C@@H]4O[C@H](CO)[C@@H](O)[C@H](O)[C@H]4O)[C@@H]3[C@@]3(CO)O[C@@H]23)O[C@@H](C)[C@H](OC(=O)/C=C/c2ccccc2)[C@H]1OC(=O)/C=C/c1ccccc1`, the outcome was “inactive [at 9.29 µM]”. For `C=C(C(=O)O)[C@H]1C[C@]2(C)[C@@H](O)CC[C@]23O[C@H]1C[C@@H]3C`, the Potency was “inactive”. In the case of `CC1CC[C@]2(C(=O)O)CC[C@]3(C(=O)O)C(=CCC4[C@@]5(C)CC[C@H](OC6OC(C)C(O)C(OC7OC(CO)C(O)C(O)C7O)C6O)C(C)(C)C5CC[C@]43C)C2C1C` (stereo not given in full), the Potency is reported as “inactive”.

Assay: P-glycoprotein substrates identified in KB-8-5-11 adenocarcinoma cell line, qHTS therapeutic library screen (AID 1346987); also: nearly all actives have a fitted effect of over 65% in size
Details: KB-8-5-11 (P-gp overexpressing) viability, CellTiter-Glo, 72 h; series mostly up to 44.5 µM
Method in brief: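 Steps: plate 500 KB-8-5-11 cells/well in DMEM + 10% FCS (colchicine removed); pin compounds in dose-response; incubate 72 h, 37 degree C, 5% CO2; add CellTiter-Glo, 5 min; read luminescence.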
For `COc1c2c(c(C)c3c1C(=O)OC3)OC1(C)CC(O)C34OC(OC)(OC3(C)C)C(O)CC4(C)C1C2` (stereo not given), the Potency was “inactive”. In the case of `O=C1NC2CCc3nc4ccccc4c(=O)n3C2=Nc2ccccc21` (stereo not given), the Potency is reported as “inactive”. For `C[C@@H]1O[C@@H](O[C@@H]2CO[C@@H](O[C@H]3CC[C@@]4(C)C(CC[C@]5(C)C4CC=C4[C@@H]6CC(C)(C)CC[C@]6(C(=O)O[C@@H]6O[C@H](CO)[C@@H](O)[C@H](O)[C@H]6O)CC[C@]45C)[C@]3(C)CO)[C@H](O)[C@H]2O[C@@H]2O[C@H](CO)[C@@H](O)[C@H](O)[C@H]2O)[C@H](O)[C@H](O)[C@H]1O` (stereo not given in full), the activity change, negative = cytotoxicity was 4.08% [at 9.29 µM]. In the case of `OC[C@H]1O[C@@H](OC(CCCCc2ccc(O)cc2)CCc2ccc(O)cc2)[C@H](O)[C@@H](O)[C@@H]1O` (stereo not given in full), the Potency is reported as “inactive”. For `CC(=O)O[C@@H]1[C@@H](OC(=O)/C=C/c2ccccc2)[C@@H](OC(C)=O)[C@H](O[C@H]2[C@@H]3C=CO[C@@H](O[C@@H]4O[C@H](CO)[C@@H](O)[C@H](O)[C@H]4O)[C@@H]3[C@@]3(CO)O[C@@H]23)O[C@H]1C`, the Potency was “inactive”. For `CC1C(OC(=O)c2ccccc2)C(O)C2C(C(=O)O)=COC(OC3OC(CO)C(O)C(O)C3O)C12` (stereo not given), the Potency was “inactive”. For `Cc1c2cc(c(C(=O)O)c1C)OC1OC(C(O)C(O)C1O)C(O)C(O)C1OC(O2)C(O)C(O)C1O` (stereo not given), the Potency was “inactive”. For `CC(=O)OC1C(O)C2C(C)C3=CC(=O)OC3(O)CC2C2(C)CCCC(C)(CO)C12` (stereo not given), the Potency was “inactive”. With `CC(C)=CCC[C@](C)(O)[C@H]1CC[C@]2(C)[C@@H]1[C@H](O)CC1[C@@]3(C)CC[C@H](O)C(C)(C)C3[C@@H](O[C@@H]3O[C@H](CO)[C@@H](O)[C@H](O)[C@H]3O[C@@H]3OC[C@@H](O)[C@H](O)[C@H]3O)C[C@]12C` (stereo not given in full) the Potency was “inactive”. With `CCN1CCN(Cc2ccc(NC(=O)c3ccc(C)c(NC(=O)c4cncc(-c5cccs5)c4)c3)cc2C(F)(F)F)CC1` the Potency was 7.31 µM (active). For `C[C@@H]1O[C@@H](O[C@H]2[C@H](O[C@H]3[C@H](O[C@H]4CC[C@@]5(C)C(CC[C@]6(C)C5CC=C5[C@@H]7CC(C)(C)CC[C@]7(C(=O)O[C@@H]7O[C@H](CO)[C@@H](O[C@@H]8O[C@@H](C)[C@H](O)[C@@H](O)[C@H]8O)[C@H](O)[C@H]7O)CC[C@]56C)C4(C)C)OC[C@H](O)[C@@H]3O)O[C@H](CO)[C@@H](O)[C@@H]2O)[C@H](O)[C@H](O)[C@H]1O` (stereo not given in full), the outcome was “inactive [at 9.29 µM]”.
